High-throughput results as filed in PubChem.
HIV RNase H inh-1: inhibitors of HIV-1 reverse transcriptase RNase H. inhibition, % at 10 µM. P04585. 65,000 compounds, 1.9% hits. RT-RNase H RNA/DNA duplex cleavage, fluorescence; in the data active means inhibition above about 50%
HIV RNase H inh-2: confirmation of HIV-1 reverse transcriptase RNase H inhibitors | shares compounds with HIV RNase H inh-1 | Recombinant RT RNase H, fluorescent RNA/DNA duplex cleavage | inhibition, % at 10 µM | 1,000 compounds, 39% hits | AID 651; in the data active means inhibition above about 48%
Numbers without * were called inactive; ? = inconclusive. Shown is part of a subset that was picked to be rich in hits.

SMILES	HIV RNase H inh-1	others
CC(C)CC1C(C#N)=C(N)SC(N)=C1C#N	51*
COc1ccc(C)cc1S(=O)(=O)N(CC(N)=O)Cc1ccccc1	-4
Cc1cccc(N(CC(=O)NC2CCCCC2)C(=O)CCC(=O)Nc2cc(C)ccn2)c1	7
CCn1ncc(C2=NOC(C(=O)NCc3ccc(OC)cc3)C2)c1C (stereo unspecified)	-11
COc1ccc(C2C(C(C)=O)=C(C)N=c3s/c(=C/c4ccc5c(c4)OCO5)c(=O)n32)cc1 (stereo unspecified)	70*	HIV RNase H inh-2=54*
O=C(CSc1nnc(-c2ccccc2Br)o1)N1CCN(C(=O)c2ccco2)CC1	2
CCOc1ccc(C(=O)Nc2cccc(C)n2)cc1	-10
c1ccc(OCc2nn3c(-c4ccco4)nnc3s2)cc1	3
Cc1cccc(C)c1NC(=O)Cn1c(=O)n(CCCC(=O)NCc2ccco2)c(=O)c2sccc21	-18
CCOc1ccccc1CNC(=O)C1CCN(C(=O)c2sccc2-n2cccc2)CC1	-3
CCOc1ccc(-n2c(Cc3ccccc3)nnc2SCc2c(C)noc2C)cc1	-10
Cc1ccc(C(=O)CC(C(=O)O)n2cccn2)cc1 (stereo unspecified)	-1
COc1cccc(-c2nnc(SCC(=O)Nc3ccc(OC)c(OC)c3)n2N)c1	-15
O=C(NC1CCCCC1)Nn1c(-c2ccccc2)nc2ccccc2c1=O	-3
CCNc1nc2nonc2nc1NCC	-1
Cc1ccc2nc(SCC(=O)Nc3cc(C)on3)[nH]c2c1	-2
C#CC1CN(Cc2ccccc2)CC(C#C)N1C (stereo unspecified)	-11
CN(C)S(=O)(=O)CC12CCC(CC1=O)C2(C)C (stereo unspecified)	-5
COc1ccc2cc(S(=O)(=O)N3CCOCC3)ccc2c1	-11
Cc1cc(NC(=O)CC23CC4CC(C2)CC(CC(=O)Nc2cc(C)on2)(C4)C3)no1	-1
C=CCn1c(-c2ccccc2)n[nH]c1=S	7
Cc1cc(C)c(C#N)c(=N)o1	93*	HIV RNase H inh-2=74*
COCc1nnc(NC(=O)c2ccc(S(=O)(=O)N(C)C3CCCCC3)cc2)o1	25
Cc1c(C(=O)O)sc(=S)n1-c1ccccc1	5
CCCCCOC(=O)Cn1c(N2CCCCCC2)nc2c1c(=O)[nH]c(=O)n2C	-11
SMILES	HIV RNase H inh-1	others
Cc1sc2nc(CN(Cc3cccs3)C(=O)C3CC3)[nH]c(=O)c2c1C	-6
O=C(c1ccco1)N1CCN(CC(O)Cn2c3ccccc3c3ccccc32)CC1 (stereo unspecified)	-2
CC(=O)c1cccc(N(C(=O)c2ccco2)C(C(=O)NC2CCCC2)c2ccncc2)c1 (stereo unspecified)	-5
C=CCn1c(SCCC(=O)O)nc2c1c(=O)n(C)c(=O)n2C	-11
COC(=O)c1[nH]c2ccccc2c1NC(=O)CN1CCN(C(=O)c2ccco2)CC1	-7
O=C(CSc1nnnn1-c1ccc2c(c1)OCCO2)OC1CCCCC1	87*	HIV RNase H inh-2=28
O=C(O)c1ccc2c(c1)N(Cc1ccccc1F)C(=O)c1ccccc1S2=O (stereo unspecified)	-2
COc1cc(OC)cc(C(=O)Nc2ccc(-c3nc4ccccc4o3)cc2)c1	-3
Cc1cc(F)c(F)c(C(=O)N2CCN(C)CC2)c1Cl	0
O=C1CC(N2CCN(c3nc4ccccc4s3)CC2)C(=O)N1Cc1cccs1 (stereo unspecified)	37
Cc1cccc(-n2c(-c3ccco3)nc3ccccc3c2=O)n1	-6
Cc1cc2oc(=O)cc(CN3CCN(C/C=C/c4ccccc4)CC3)c2cc1O	13
COc1ccc(OC)c2sc(N3CCN(c4ccccc4)CC3)nc12	75*	HIV RNase H inh-2=43
O=C(CN1CCCC1=O)NC1(C(F)(F)F)NC(=O)N(Cc2ccccc2)C1=O (stereo unspecified)	1
CCn1c(COc2ccc(C)cc2)nnc1SCC(=O)Nc1ccc2c(c1)OCCO2	-3
Cc1ccc(N2CC(C(=O)NCC3CCCO3)CC2=O)cc1Cl (stereo unspecified)	-11
CN1CCN(C(=O)N2CCNC2=O)CC1	-20
N#CC1=C(N)SC(N)=C(C#N)C1c1ccnc2ccccc12	65*	HIV RNase H inh-2=60*
O=C(NCc1ccco1)C1(S(=O)(=O)c2ccc(Cl)cc2)CC1	-4
N#Cc1c(N2CCN(C(=O)c3ccco3)CC2)nc(-c2ccccc2)c2c1CCCC2	-31
CCOC(=O)c1sc2nc(SCC(=O)NCc3ccco3)n(Cc3ccccc3)c(=O)c2c1C	66*
Cc1ccc(C(C)NC(=O)c2ccco2)cc1C (stereo unspecified)	-9
C/C=C/Cn1c(N2CCCCCC2)nc2c1c(=O)[nH]c(=O)n2C	87*	HIV RNase H inh-2=40
Cc1occc1-c1nnc2sc(-c3ccc(-c4ccc(Cl)cc4)o3)nn12	24
c1ccc(-c2nc(NC3CC3)nc(-n3ccnc3)n2)cc1	-16
Cn1cccc1-c1nc2ccc(NC(=O)c3ccccc3)cc2[nH]1	-1
CO/N=C(\C(=O)N[C@@H]1C(=O)N2C(C(=O)O)=C(COC(N)=O)CS[C@H]12)c1ccco1	13
O=C(Nc1ccc(N2C(=O)C3C4C=CC(C4)C3C2=O)cc1)Nc1cccnc1 (stereo unspecified)	-2
COc1ccc(OC)c(C2C(C(=O)O)c3ccccc3C(=O)N2C)c1 (stereo unspecified)	65*	HIV RNase H inh-2=40
COc1ccc(Br)cc1/C=c1\sc2nc(-c3ccco3)nn2c1=O	73*	HIV RNase H inh-2=?
